The supplement of paper PMC10849652
Of roughly 8,800 targets only a part is listed; those with a hit were picked by preference. About 0.5% of all pairs of compound and target were hits. A number with no mark means an inactive call.

Legend:
Assay in all cases: log2 fold change, soluble protein after heating vs DMSO (PISA); higher = thermal stabilisation; K562 lysate, 10 uM; active = over 0.2 and 3.5 SD of the protein, either way, in both replicates (recomputed)
erlotinib = compound: C#Cc1cccc(Nc2ncnc3cc(OCCOC)c(OCCOC)cc23)c1 [erlotinib]
Procedure, shortened: (§1)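 Thermal stability, expressed as log-two fold change relative to solvent controls, is given from duplicates. Crude K562 extract in PBS pH 7.4 with 1 mM MgCl2, at 1 mg/mL protein, was treated with 10 μM compound for 30 min and heated in aliquots for 3 min across 48°C-58°C. After pooling, adjustment to 0.5% NP-40 at 4°C and centrifugation at 21,000xg for 90 min, supernatant protein was measured by TMTpro 16plex LC-MS/MS with channel sums equalised.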

[1] = compound: C/C(=N\NC(=O)C1=CC(=CC=C1)S(=O)(=O)N2CCOCC2)/C3=C(C=CC(=C3)Cl)O
Procedure, shortened: as §1

[2] = compound: C1=CC(=CC=C1C2=NC3=C(N2)C=C(C=C3)C(=O)N)OC4=CC=C(C=C4)Cl
Procedure, shortened: as §1

[3] = compound: C1=CC2=C(C=CC(=C2)/C=C\3/C(=O)NC(=NCC4=CC=CS4)S3)N=C1
Procedure, shortened: as §1

[4] = compound: C1=CC=C(C=C1)C2=NC(=C(N2)C3=CC=NC=C3)C4=CC(=C(C=C4)Cl)O
Procedure, shortened: as §1

[5] = compound: C1=CC=C2C(=C1)C3=NNC4=CC=CC(=C43)C2=O
Procedure, shortened: as §1

[6] = compound: C1CCN(C1)C(=O)NC2=CC=CC(=C2)NC3=NC=C(C(=N3)NCCC4=CN=CN4)Br
Procedure, shortened: as §1

[7] = compound: C1CN(CCC1(CC2=CC=C(C=C2)Cl)N)C3=NC=NC4=C3C=CN4
Procedure, shortened: as §1

IRAK-1-4 Inhibitor I = compound: C1COCCN1CCN2C3=CC=CC=C3N=C2NC(=O)C4=CC(=CC=C4)[N+](=O)[O-] [IRAK-1-4 Inhibitor I]
Procedure, shortened: as §1

[8] = compound: C1=CC2=NC=CN=C2C=C1/C=C/3\C(=O)NC(=O)S3
Procedure, shortened: as §1

Chain of UniProt Q96PZ2 (Q96PZ2 whole entry, looked up): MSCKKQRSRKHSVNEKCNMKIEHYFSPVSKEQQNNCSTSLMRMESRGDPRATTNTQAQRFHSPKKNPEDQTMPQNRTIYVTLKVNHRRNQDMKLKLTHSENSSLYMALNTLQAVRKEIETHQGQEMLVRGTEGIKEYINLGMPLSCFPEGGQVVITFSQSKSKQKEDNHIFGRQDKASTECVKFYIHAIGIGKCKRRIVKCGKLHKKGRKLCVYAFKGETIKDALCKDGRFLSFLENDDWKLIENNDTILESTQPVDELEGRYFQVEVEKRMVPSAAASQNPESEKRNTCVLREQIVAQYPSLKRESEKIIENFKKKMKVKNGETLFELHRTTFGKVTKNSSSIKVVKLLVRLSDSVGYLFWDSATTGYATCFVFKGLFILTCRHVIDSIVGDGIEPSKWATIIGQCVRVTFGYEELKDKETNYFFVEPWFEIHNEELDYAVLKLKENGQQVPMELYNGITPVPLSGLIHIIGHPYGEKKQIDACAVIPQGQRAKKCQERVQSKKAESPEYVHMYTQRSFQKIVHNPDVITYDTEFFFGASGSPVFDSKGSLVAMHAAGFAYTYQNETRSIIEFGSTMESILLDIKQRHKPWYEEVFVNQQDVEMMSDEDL
Chain of UniProt Q09472 (Q09472 whole entry, looked up): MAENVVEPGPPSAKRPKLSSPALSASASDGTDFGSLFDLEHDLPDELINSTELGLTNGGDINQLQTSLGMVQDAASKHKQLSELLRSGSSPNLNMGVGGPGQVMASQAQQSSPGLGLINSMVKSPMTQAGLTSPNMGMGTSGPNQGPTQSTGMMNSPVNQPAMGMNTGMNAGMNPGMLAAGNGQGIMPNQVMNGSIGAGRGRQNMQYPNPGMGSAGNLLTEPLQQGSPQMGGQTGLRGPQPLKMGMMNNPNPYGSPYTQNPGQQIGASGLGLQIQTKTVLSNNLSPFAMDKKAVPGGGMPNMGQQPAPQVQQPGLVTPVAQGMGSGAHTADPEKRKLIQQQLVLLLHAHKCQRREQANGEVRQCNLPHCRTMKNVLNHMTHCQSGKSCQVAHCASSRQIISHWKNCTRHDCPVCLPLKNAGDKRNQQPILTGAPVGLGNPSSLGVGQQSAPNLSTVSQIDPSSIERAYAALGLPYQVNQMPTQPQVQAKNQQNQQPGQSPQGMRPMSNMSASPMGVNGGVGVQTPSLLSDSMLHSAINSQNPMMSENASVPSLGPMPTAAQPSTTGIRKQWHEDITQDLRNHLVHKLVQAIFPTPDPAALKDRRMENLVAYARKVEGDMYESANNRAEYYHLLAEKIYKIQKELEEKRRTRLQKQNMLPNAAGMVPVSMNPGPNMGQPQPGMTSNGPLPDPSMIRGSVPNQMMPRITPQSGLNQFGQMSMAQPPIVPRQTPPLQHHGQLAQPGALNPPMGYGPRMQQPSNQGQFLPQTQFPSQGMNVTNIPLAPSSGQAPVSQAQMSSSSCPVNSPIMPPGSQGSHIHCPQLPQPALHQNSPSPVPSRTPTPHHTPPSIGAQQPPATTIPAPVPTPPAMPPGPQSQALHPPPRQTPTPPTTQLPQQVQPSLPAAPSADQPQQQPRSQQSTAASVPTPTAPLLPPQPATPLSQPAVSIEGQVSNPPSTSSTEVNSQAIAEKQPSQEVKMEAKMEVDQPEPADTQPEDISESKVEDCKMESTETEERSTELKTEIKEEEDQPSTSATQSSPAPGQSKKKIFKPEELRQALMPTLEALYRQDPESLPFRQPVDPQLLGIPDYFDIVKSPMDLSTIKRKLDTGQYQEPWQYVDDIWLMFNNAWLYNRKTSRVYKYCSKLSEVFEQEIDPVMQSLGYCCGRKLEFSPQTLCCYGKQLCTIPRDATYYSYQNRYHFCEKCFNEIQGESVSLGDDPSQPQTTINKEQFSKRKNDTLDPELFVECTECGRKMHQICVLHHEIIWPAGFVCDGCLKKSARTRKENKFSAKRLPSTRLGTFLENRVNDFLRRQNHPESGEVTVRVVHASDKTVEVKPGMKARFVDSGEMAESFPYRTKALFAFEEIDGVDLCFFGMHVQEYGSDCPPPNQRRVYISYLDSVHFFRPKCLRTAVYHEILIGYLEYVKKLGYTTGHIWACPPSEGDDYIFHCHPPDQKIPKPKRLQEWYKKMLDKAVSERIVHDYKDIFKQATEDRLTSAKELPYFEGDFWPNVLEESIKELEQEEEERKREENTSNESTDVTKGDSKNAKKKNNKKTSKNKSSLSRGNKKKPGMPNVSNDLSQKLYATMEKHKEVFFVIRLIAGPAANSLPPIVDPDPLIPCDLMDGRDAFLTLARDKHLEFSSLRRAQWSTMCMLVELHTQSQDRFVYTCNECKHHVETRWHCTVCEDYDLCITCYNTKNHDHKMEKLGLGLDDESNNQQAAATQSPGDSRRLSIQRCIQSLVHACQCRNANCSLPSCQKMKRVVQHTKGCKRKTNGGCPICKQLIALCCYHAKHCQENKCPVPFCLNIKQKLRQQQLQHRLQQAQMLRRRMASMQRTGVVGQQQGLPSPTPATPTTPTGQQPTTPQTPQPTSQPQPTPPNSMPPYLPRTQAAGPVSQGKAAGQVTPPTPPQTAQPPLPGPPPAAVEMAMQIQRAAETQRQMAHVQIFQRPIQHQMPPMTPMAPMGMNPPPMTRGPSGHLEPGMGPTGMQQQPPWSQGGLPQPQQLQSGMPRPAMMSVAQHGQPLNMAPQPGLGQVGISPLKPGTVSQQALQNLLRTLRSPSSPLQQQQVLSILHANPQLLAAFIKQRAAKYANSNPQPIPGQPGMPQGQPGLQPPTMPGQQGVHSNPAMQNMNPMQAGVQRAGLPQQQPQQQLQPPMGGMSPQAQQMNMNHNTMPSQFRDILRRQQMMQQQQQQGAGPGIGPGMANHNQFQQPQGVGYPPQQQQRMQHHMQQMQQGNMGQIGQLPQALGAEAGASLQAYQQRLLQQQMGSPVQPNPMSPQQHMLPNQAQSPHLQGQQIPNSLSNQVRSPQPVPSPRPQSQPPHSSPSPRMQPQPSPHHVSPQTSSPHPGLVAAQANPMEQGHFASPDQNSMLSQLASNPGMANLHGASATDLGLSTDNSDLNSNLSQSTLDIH
Chain of UniProt Q9P0K8 (Q9P0K8 whole entry, looked up): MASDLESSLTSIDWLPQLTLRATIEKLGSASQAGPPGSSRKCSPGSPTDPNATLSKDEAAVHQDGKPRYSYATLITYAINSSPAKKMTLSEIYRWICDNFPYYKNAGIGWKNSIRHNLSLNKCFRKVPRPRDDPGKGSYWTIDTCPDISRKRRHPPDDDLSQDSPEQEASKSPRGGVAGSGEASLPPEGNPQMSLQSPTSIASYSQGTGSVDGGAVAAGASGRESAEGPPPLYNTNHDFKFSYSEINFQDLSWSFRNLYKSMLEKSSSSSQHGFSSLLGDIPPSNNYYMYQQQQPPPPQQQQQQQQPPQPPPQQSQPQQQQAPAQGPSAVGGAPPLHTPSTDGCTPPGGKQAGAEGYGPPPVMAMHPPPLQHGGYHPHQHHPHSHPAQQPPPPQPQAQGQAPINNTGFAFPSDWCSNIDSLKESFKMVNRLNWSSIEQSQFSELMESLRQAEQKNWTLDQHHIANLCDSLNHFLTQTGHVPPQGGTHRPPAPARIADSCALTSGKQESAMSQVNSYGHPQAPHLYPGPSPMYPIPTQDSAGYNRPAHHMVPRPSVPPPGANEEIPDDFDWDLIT
Chain of UniProt P11171 (P11171 whole entry, looked up): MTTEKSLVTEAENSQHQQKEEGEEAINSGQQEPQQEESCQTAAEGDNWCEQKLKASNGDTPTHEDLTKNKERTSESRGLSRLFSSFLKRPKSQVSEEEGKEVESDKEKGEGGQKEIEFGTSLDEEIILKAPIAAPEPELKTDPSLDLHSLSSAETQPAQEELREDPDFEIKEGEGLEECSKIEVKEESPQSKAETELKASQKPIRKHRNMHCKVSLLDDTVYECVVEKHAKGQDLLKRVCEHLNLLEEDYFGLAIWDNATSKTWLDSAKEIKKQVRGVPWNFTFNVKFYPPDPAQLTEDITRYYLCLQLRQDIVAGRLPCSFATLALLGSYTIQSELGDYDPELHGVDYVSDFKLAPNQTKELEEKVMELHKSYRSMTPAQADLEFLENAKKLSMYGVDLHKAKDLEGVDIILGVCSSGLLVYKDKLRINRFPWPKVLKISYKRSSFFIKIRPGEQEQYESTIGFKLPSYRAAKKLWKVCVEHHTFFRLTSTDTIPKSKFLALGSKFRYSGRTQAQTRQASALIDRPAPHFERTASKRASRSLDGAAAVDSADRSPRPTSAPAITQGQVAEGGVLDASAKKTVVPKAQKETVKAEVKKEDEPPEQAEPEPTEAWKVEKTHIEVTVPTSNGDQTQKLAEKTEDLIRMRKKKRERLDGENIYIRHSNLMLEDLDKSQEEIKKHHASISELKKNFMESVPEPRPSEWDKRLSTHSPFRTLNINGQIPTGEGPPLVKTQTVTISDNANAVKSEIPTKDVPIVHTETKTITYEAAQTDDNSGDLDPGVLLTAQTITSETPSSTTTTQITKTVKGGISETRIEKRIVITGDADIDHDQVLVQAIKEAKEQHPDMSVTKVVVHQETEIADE
Chain of UniProt P26378 (P26378 whole entry, looked up): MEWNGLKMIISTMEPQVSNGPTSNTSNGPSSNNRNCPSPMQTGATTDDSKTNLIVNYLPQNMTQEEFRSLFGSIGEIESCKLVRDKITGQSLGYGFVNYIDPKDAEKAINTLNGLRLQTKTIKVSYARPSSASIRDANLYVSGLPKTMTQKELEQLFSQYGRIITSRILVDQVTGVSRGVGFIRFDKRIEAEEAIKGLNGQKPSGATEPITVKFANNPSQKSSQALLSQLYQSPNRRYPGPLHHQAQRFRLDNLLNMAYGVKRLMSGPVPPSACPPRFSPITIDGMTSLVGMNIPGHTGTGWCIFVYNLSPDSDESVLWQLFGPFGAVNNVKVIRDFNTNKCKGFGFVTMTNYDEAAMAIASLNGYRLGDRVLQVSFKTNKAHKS
Chain of UniProt Q9Y6B2 (Q9Y6B2 whole entry, looked up): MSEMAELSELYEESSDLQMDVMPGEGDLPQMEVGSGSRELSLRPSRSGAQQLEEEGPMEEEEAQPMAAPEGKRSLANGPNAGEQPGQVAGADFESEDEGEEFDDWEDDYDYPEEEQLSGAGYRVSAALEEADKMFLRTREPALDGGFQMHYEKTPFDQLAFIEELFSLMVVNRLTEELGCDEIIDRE

| Target | log2 fold change (erlotinib) | log2 fold change [1] | log2 fold change [2] | log2 fold change [3] | log2 fold change [4] | log2 fold change [5] | log2 fold change [6] | log2 fold change [7] | log2 fold change (IRAK-1-4 Inhibitor I) | log2 fold change [8] |
| --- | --- | --- | --- | --- | --- | --- | --- | --- | --- | --- |
| ELAVL4 (UniProt P26378) | 0.073 | 0.047 | -0.063 | -0.047 | 0.015 | 0.002 | 0.029 | 0.036 | -0.012 |  |
| GABPB1 (UniProt Q06547) | -0.004 | 0.033 | 0.012 | 0.028 | 0.016 | -0.009 | 0.026 | -0.008 | -0.042 | 0.035 |
| FTSJ1 isoform 2 (UniProt Q9UET6) |  | -0.149 |  | 0.055 |  | -0.039 | 0.051 | 0.059 |  |  |
| EPS8L2 (UniProt Q9H6S3) | 0.082 |  | 0.009 |  | 0.133 |  | -0.108 | 0.055 | -0.086 | 0.037 |
| EPB41 isoform 4 (UniProt P11171) | -0.128 |  | -0.054 |  | -0.012 |  |  |  | 0.002 |  |
| EIF2D (UniProt P41214) | 0.048 | 0.019 | -0.017 | 0.054 | 0.008 | -0.016 | 0.025 | 0.021 | -0.023 | 0.001 |
| EPN2 (UniProt I3L356) |  |  |  |  |  |  |  |  |  | -0.143 |
| ERG28 (UniProt Q9UKR5) |  |  |  |  |  |  | 0.072 | -0.066 |  | -0.015 |
| GCA (UniProt P28676) | -0.115 |  | -0.037 |  |  |  |  |  |  |  |
| GAPVD1 (UniProt Q14C86) |  |  |  |  |  |  |  |  |  | -0.016 |
| EWSR1 (UniProt H7BY36) |  | -0.711 |  | -0.346 | -0.208 | -0.428 | -0.011 | -0.035 | -0.074 | 0.111 |
| FOXL2 (UniProt P58012) | 0.274 |  | -0.129 |  | -0.085 |  | -0.024 | 0.187 | 0.026 | -0.006 |
| GART (UniProt C9JZG2) |  |  |  |  | 0.007 |  | -0.025 | -0.011 | 0.078 | 0.092 |
| GC isoform 3 (UniProt P02774) |  | 0.039 |  | -0.019 | -0.199 | 0.012 | 0.051 | 0.055 | 0.15 |  |
| DTL (UniProt Q9NZJ0) | 0.106 | -0.053 | 0.012 | 0.067 | -0.002 | -0.072 |  |  | 0.006 | -0.029 |
| FAM111A (UniProt Q96PZ2) | -0.025 | -0.04 | -0.01 | 0.002 | -0.088 | -0.088 | 0.046 | 0.022 | -0.088 |  |

| Target | log2 fold change (erlotinib) | log2 fold change [1] | log2 fold change [2] | log2 fold change [3] | log2 fold change [4] | log2 fold change [5] | log2 fold change [6] | log2 fold change [7] | log2 fold change (IRAK-1-4 Inhibitor I) | log2 fold change [8] |
| --- | --- | --- | --- | --- | --- | --- | --- | --- | --- | --- |
| DUSP22 isoform 2 (UniProt Q9NRW4) | -0.016 | 0.157 | 0.007 | 0.075 | 0.035 | 0.143 |  |  | -0.028 | 0.051 |
| DST isoform 3 (UniProt Q03001) | 0.005 |  | 0.181 |  |  |  | -0.034 | -0.043 |  | -0.085 |
| EID1 (UniProt Q9Y6B2) | 0.089 |  | -0.172 |  | 0.096 |  | 0.064 | 0.091 | 0.044 |  |
| EP300 (UniProt Q09472) | 0.017 | 0.011 | -0.024 | -0.017 | -0.015 | -0.019 | -0.033 | 0 | -0.006 | 0.078 |
| FAM204A (UniProt Q9H8W3) | -0.021 | -0.018 | -0.014 | 0.11 | 0.018 | -0.008 |  |  | 0.01 |  |
| GBA2 (UniProt Q9HCG7) | -0.088 |  | 0.063 |  | -0.055 |  | 0.007 | 0.041 | 0.01 | 0.035 |
| EPB41, A0A2R8Y783 |  | -0.136 |  | 0.09 |  | 0.017 | -0.001 | 0.346 |  | -0.058 |
| EHHADH (UniProt Q08426) | -0.05 |  | 0.08 |  | 0.007 |  | 0.045 | -0.106 | -0.09 | -0.029 |
| FAM76B (UniProt Q5HYJ3) | -0.027 | -0.35 | -0.016 | -0.137 | -0.053 | 0.046 | -0.019 | 0.061 | -0.008 |  |
| ESRRB isoform 1 (UniProt O95718) | 0.1 |  | -0.783 (active) |  | 0.016 |  |  |  | 0.236 | -0.021 |
| FOXJ2 (UniProt Q9P0K8) | 0.102 |  | 0.056 |  | 0.026 |  | 0.138 | -0.036 | -0.03 | 0.139 |
| EXO5 (UniProt Q9H790) | 0.279 |  | 0.012 |  | 0.085 |  |  |  | -0.028 | -0.226 |
| FAT1 (UniProt Q14517) | -0.004 |  | 0.006 |  | 0.126 |  | -0.119 | 0.128 | -0.053 |  |
| GDE1 (UniProt Q9NZC3) | 0.042 |  | 0.02 |  | 0.097 |  | 0.05 | 0.027 | -0.01 | -0.032 |
| GIPC3 (UniProt Q8TF64) | -0.049 |  | 0.091 |  | 0.063 |  | 0.008 | 0.139 | 0.101 | -0.025 |
